Four compounds from PubChem BioAssay can be followed below.

Assay [1] in a line: P. berghei load reduction in hepatocytes – cell-based, HepG2, luciferase luminescence, HepG2 viability, primary screen (AID 624349; in the data active = parasite load remaining mostly below about 12%, no sharp cut-off; inactive = mostly above about 10%;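 note: 100% = mean of DMSO negative control wells on the same plate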). Conditions: P. berghei liver stage in HepG2, luciferase luminescence, concentration not given here; parasite load remaining: stronger effect = lower value; viability: measured here: HepG2 viability without parasites.
A short description of assay [2]: signal quenchers or enhancers, Cy5 substrate/SSB – biochemical, NIH Clinical Collection, E. coli SSB, artefact control for HCV NS3 helicase inhibitor project (AID 743268; call rule not given here). The note with it: Cy5-oligo bound E. coli SSB, fluorescence interference.
The subject of assay [3] is Hepatitis C virus NS3 helicase. Kind of assay: blockers of NS3h binding to DNA – biochemical, fluorescence polarization, NIH Clinical Collection, primary screen (AID 743270; call rule not given here). Conditions: NS3 helicase binding to Cy5-dT15 DNA, stronger effect = higher value, concentration not given here. (Fluorescence polarisation rises when a labelled molecule tumbles more slowly, as on binding a larger partner.)

Assay [4] concerns the target Single-stranded DNA-binding protein (Escherichia coli (strain K12)) (UniProt P0AGE0). Description: SSB-ssDNA binding inhibitors – biochemical, fluorescence polarization, NIH Clinical Collection, counter-screen for HCV NS3 helicase inhibitor project (AID 743271; in the data active = inhibition above about 28%). Conditions: E. coli SSB-DNA binding, stronger effect = higher value, concentration not given here.
The nature of assay [5]: compounds distorting NS3 helicase fluorescence signal – biochemical, NIH Clinical Collection, artefact control for HCV NS3 helicase inhibitor project (AID 743272; call rule not given here;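 note: HCV NS3 helicase with a Cy5 labelled single stranded DNA probe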). The note with it: fluorescence interference counterscreen, HCV NS3 helicase assay; stronger effect = lower value. On the technique in general: The purpose of a counterscreen is to sort out artefacts and off-target activity.

For assay [6], the system named is Neuropilin-2 / VEGF-C interaction (human). Description: small molecules blocking Neuropilin-2/VEGF-C interaction – biochemical, microplate binding format, z-score (AID 743281; call rule not given here). Conditions: microplate NRP2/VEGF-C binding assay; stronger effect = lower value.
Assay [7] in a line: modulation of C. elegans fzo-1 (AID 1259413; call rule not given here;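 note: fzo-1 mutant C. elegans worms in liquid wells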). The note with it: C. elegans fzo-1 modulator screen, mean read-out; stronger effect = higher value.
A short description of assay [8]: viability loss with induced miR-34 in A549 – imaging, A549 dox-inducible miR-34, nuclei and caspase counts, primary screen (AID 1347080;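 active = compounds whose cell count with miR-34 switched on is under 0.7 times the count with it off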). Conditions: A549 miR-34 inducible, Hoechst nuclei count, 48 h.
Assay [9] can be described thus: galactose survival enhancers in mitochondrial complex I cybrids – cell-based, galactose medium, ATP luminescence, primary screen (AID 1645843;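 active = z-score of at least 1.8 in each of two replicates, scored against plate mean and spread of sample wells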;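 note: positive z means more ATP and so rescue of galactose-driven cybrid death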). The note with it: complex I mutant cybrid cells, 72 h, stronger effect = higher value.
The test system of assay [10] is F380Y. Kind of assay: BK channel mutant inhibitors and activators – cell-based, U2OS BacMam, thallium flux, beta subunits, selectivity assay, profiling panel (AID 1259406).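 Note: initial slope of Thallos dye fluorescence rise after thallium is added; log ratio against the mean of 0.3% DMSO vehicle wells on the same plate.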 The note with it: U2OS BacMam BK variants, at 30 µM.
Assay [11] concerns F380Y/beta1. The description is as above. Conditions: U2OS BacMam BK variants, at 30 µM.
Assay [12] concerns F380Y/beta2Delta. The description is as above. Conditions: U2OS BacMam BK variants, at 30 µM.
Assay [13] has as its system F380Y/beta4. The description is as above. The note with it: U2OS BacMam BK variants, at 30 µM.
Assay [14] deals with Calcium-activated potassium channel subunit alpha-1 (Homo sapiens) + Leucine-rich repeat-containing protein 26 (Homo sapiens) (UniProt Q12791+Q2I0M4). The description is as above. The note with it: U2OS BacMam BK variants, F380Y/Slo1WT/gamma1, at 30 µM.
Sequence of Calcium-activated potassium channel subunit alpha-1 (Homo sapiens) + Leucine-rich repeat-containing protein 26 (Homo sapiens) (Q2I0M4 whole entry, looked up, one chain of several): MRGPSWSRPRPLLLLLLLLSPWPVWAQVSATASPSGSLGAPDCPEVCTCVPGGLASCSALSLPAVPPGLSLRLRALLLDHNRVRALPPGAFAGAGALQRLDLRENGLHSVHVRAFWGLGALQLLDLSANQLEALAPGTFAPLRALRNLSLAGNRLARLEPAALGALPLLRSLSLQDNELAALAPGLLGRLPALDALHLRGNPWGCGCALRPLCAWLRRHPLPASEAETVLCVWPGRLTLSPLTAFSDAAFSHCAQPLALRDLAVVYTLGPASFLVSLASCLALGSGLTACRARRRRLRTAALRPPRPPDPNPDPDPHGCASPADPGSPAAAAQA
The test system of assay [15] is R275C. The assay is described as above. The note with it: U2OS BacMam BK variants, at 30 µM.
Assay [16] deals with R275C/beta1. Described as above. The note with it: U2OS BacMam BK variants, at 30 µM.
For assay [17], the system named is R275C/beta2Delta. The assay is described as above. Conditions: U2OS BacMam BK variants, at 30 µM.
Assay [18] deals with R275C/beta4. Described as above. Conditions: U2OS BacMam BK variants, at 30 µM.
In assay [19] the test system is R275C/Slo1WT/beta2. Described as above. Conditions: U2OS BacMam BK variants, at 30 µM.
The mark [20] stands for this setting: stronger effect = lower value, cell number ratio, induced over uninduced.
[21] abbreviates: measured here: relative caspase fold change +Dox/-Dox.
Setting [22] is: measured here: total cells with miR-34 induction, stronger effect = lower value.
[23] abbreviates: measured here: total cells without miR-34 induction.

Molecules are shown by their SMILES. Where “and” joins values, the source holds several entries; their conditions need not be identical. Identical values can stand only once. Calls of active or inactive are those of the source.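 Rule for the calls, unless noted: active = thallium flux through the channel raised or lowered by more than 3 SD from vehicle-only wells, actives on both sides; inactive = the rest.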 Numbered stars: 1 amine (or outer) side, 2 acyl side, 3 side chain; on linkers, the order of the positions; unused ones are H or OH. Bridge positions count the residues as written; N and C are the ends. Square brackets hold non-standard residues; d marks the D form. Peptide text beside a SMILES is read from it. I, II: the chains in the order shown. Actinocin(9to1) = Cc1c2oc3c(C)ccc(C(=O)[*:1])c3nc-2c(C(=O)[*:2])c(N)c1=O; NMeV = CN[CH](C(=O)O)C(C)C; Sar = CNCC(=O)O

Consider `CNC(=O)Oc1ccc2c(c1)[C@]1(C)CCN(C)C1N2C` (stereo partly drawn), for which the parasite load remaining in assay [1] is 98.8% (inactive). The viability in [1] worked out at 84.5%. For the same compound, the values for the fluorescence ratio in assay [2] and in assay [5] were 1.1 (inactive) and 1.08 (inactive), respectively. For the same compound, the values for the inhibition in assay [3] and in [4] were 5.94% (inactive) and -0.1% (inactive), respectively. Further, the z-score in assay [6] is -0.245 (inactive); in [9] it was -1.49 (inactive). For the same compound, in assay [7], the mean signal is 259 (inactive). Further, the fold change was 0.976 (inactive) in [8] (setting [20]) and 1.81 in assay [8] (setting [21]). Besides, the values for the cell count in assay [8] (setting [22]) and in assay [8] (setting [23]) were 10400 and 10600, respectively. Further, the log fold change Tl+ flux in assay [10] was -0.0388 (inactive); in assay [11] it was -0.0363 (inactive); in assay [12] it was -0.00825 (inactive); in assay [13] it was 0.000651 (inactive); in assay [14], 0.0144 (inactive); in [15], -0.0205 (inactive). For the same compound, the log fold change Tl+ flux in [16] is 0.00244 (inactive); in assay [17], -0.0145 (inactive); in [18], 0.023 (inactive); in assay [19] it was -0.0113 (inactive).

Consider `CN(C)[C@@H]1C(=O)C(C(=O)NCN2CCCC2)=C(O)[C@@]2(O)C(=O)C3=C(O)c4c(O)cccc4[C@@](C)(O)C3CC12` (stereo partly drawn), for which, in [1], the parasite load remaining is 77.2% (inactive) and 69.4% (inactive). Further, in assay [1], the viability was 91.9% and 67.8%. Also, the fluorescence ratio in [2] was 0.68 (active); in [5] it was 0.76 (active). For the same compound, the inhibition in [3] was -3.71% (inactive); in assay [4], 45.3% (active). Also, the z-score in [6] was 0.267 (inactive). The mean signal in assay [7] is 213 (inactive). Besides, the fold change was 0.896 (inactive) in assay [8] (setting [20]) and 0.92 in assay [8] (setting [21]). Also, the cell count in [8] (setting [22]) is 9290; in [8] (setting [23]), 10400. The log fold change Tl+ flux is -0.0801 (inactive) in [10]; -0.00765 (inactive) in assay [11]; -0.0371 (inactive) in assay [12]; -0.0313 (inactive) in assay [13]; 0.0591 (inactive) in assay [14]; 0 (inactive) in assay [15]. Besides, the log fold change Tl+ flux in assay [16] was -0.0252 (inactive); in assay [17], 0.0108 (inactive); in [18], -0.0407 (inactive); in assay [19] it was 0.0233 (inactive).

On to `O=C(O[C@H]1[C@H](Oc2ccccc2COC(=O)C2(O)C=CCCC2=O)O[C@H](CO)[C@@H](O)[C@@H]1O)c1ccccc1` (stereo partly drawn), for which the parasite load remaining in [1] was 48.8% (inactive). Further, in [1], the viability was 72.8%. In addition, the fluorescence ratio in assay [2] was 1 (inactive); in assay [5] it was 0.99 (inactive). Also, the inhibition was -0.22% (inactive) in assay [3] and -2.76% (inactive) in [4]. Moreover, the z-score in assay [6] is -0.65 (inactive). Also, the mean signal in [7] is 249 (inactive). Further, the log fold change Tl+ flux in assay [10] is 0.0202 (inactive); in assay [11], 0.0124 (inactive); in [12], -0.0274 (inactive); in assay [13], 0.0177 (inactive); in assay [14] it was -0.0394 (inactive); in [15], 0.00346 (inactive). The log fold change Tl+ flux in [16] is 0.0475 (inactive); in assay [17], 0.0175 (inactive); in [18], 0.0193 (inactive); in assay [19], 0.0101 (inactive).

For `Cc1c2oc3c(C)ccc(C(=O)NC4C(=O)NC(C(C)C)C(=O)N5CCCC5C(=O)N(C)CC(=O)N(C)C(C(C)C)C(=O)OC4C)c3nc-2c(C(=O)NC2C(=O)NC(C(C)C)C(=O)N3CCCC3C(=O)N(C)CC(=O)N(C)C(C(C)C)C(=O)OC2C)c(N)c1=O` (stereo not drawn) (I: TVP[Sar][NMeV] / II: TVP[Sar][NMeV]; ester I:1-I:C, II:1-II:C; linker I:N-II:N via Actinocin(9to1); configuration not given here), the fold change in assay [8] (setting [20]) is 1.02 (inactive); in assay [8] (setting [21]) it was 1.2. For the same compound, the results for the cell count in assay [8] (setting [22]) and in assay [8] (setting [23]) were 2640 and 2570, respectively. Moreover, in assay [9], the z-score was -1.86 (inactive). For the same compound, the log fold change Tl+ flux in assay [10] is -0.0282 (inactive); in [11], 0.0244 (inactive); in assay [12], -0.0313 (inactive); in assay [13], -0.0252 (inactive); in assay [14] it was -0.013 (inactive); in [15], -0.0516 (inactive). For the same compound, the log fold change Tl+ flux in assay [16] is 0.0499 (inactive); in assay [17] it was -0.00324 (inactive); in assay [18], 0.0337 (inactive); in assay [19], 0.0757 (inactive).

As a reminder, the viability is a per cent measure of how many cells are alive, often set against a control. Broadly, the inhibition is the change of the read-out against control, counted positive when it falls.
